Consider one compound from the supplement of paper PMC11732987, “Enantioselective OTUD7B fragment discovery through chemoproteomics screening and high-throughput optimisation” (Communications Chemistry, 2025).

Common to all, as to assay: log2 ratio of Biotin-Ahx-Ub-VS probe labelling (fragment/DMSO); higher = less target engagement (more negative = stronger competition), active = hit call of the paper (q ≤ 0.05, log2 ratio ≤ -1)
Holding throughout (conditions): compound concentration: 200 uM; treatment time: 3 h

For one experiment, the target named is T1, USP19 (UniProt O94966).
T1 sequence (whole entry): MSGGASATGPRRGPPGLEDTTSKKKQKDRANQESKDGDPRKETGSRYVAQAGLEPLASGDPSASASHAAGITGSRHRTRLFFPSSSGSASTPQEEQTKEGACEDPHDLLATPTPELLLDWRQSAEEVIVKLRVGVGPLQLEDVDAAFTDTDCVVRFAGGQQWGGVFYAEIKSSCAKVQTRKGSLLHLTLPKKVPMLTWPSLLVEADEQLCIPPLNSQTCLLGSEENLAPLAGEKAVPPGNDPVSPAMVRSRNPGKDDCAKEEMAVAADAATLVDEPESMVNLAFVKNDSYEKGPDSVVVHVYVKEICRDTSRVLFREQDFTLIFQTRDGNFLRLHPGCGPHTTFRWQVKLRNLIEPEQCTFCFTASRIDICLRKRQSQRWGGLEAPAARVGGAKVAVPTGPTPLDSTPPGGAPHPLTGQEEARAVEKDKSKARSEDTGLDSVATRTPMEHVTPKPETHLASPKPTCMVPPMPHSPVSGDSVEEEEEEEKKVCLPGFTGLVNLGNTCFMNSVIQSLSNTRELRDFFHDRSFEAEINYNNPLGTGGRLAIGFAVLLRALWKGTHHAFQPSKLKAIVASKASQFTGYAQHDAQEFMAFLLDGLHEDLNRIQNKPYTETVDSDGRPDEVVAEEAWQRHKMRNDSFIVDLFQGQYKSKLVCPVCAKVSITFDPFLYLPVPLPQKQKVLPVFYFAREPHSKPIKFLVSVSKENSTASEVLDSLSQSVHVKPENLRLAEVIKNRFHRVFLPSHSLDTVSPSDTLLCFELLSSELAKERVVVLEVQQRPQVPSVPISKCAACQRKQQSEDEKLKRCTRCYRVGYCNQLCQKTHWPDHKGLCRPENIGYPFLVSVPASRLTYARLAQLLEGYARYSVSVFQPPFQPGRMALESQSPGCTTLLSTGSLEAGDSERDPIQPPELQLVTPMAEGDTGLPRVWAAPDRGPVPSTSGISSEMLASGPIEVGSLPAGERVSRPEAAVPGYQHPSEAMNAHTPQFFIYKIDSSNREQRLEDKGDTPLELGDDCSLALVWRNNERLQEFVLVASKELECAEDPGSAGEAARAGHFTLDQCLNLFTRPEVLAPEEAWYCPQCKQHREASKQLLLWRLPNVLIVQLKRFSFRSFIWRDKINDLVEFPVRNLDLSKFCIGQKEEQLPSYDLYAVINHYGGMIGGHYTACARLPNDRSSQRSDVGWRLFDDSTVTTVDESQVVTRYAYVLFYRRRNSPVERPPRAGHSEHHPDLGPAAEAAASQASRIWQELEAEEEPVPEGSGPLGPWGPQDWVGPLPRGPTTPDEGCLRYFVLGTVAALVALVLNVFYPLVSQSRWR
The essentials: (§1)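 HEK293T lysate, 495 µg per sample in Tris/CHAPS/IGEPAL buffer with protease inhibitors, was treated in triplicate with fragment at 200 µM or vehicle for 3 h and then with Biotin-Ahx-Ub-VS at 0.5 µM final for 1 h. Labelled DUBs were NeutrAvidin-enriched, digested with LysC and trypsin, and run by diaPASEF LC-MS/MS. Spectronaut label-free quantities were global-median-normalised, and values are average log2 fragment/vehicle ratios by unpaired t-test on proteins with ≥2 unique peptides.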

The target in a further experiment is T2, USP22 (UniProt Q9UPT9).
T2 sequence (whole entry): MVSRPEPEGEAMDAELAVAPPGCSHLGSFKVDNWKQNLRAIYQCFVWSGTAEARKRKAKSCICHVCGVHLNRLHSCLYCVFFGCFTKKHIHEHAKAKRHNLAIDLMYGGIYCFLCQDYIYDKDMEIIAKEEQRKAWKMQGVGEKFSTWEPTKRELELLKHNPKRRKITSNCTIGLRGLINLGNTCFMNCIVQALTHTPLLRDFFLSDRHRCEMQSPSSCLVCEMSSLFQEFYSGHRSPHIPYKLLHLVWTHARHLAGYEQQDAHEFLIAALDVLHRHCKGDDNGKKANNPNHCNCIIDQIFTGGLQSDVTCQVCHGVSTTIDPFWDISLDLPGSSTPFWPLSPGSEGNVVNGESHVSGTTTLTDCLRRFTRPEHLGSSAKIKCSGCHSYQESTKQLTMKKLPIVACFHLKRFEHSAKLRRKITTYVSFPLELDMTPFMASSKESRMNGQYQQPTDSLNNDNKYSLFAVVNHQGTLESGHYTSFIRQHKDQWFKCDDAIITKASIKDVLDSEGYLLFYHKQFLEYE
The essentials: as §1

In a further experiment the target is USP24 (UniProt Q9UPU5). The essentials: as §1
USP24, sequence (Q9UPU5 whole entry): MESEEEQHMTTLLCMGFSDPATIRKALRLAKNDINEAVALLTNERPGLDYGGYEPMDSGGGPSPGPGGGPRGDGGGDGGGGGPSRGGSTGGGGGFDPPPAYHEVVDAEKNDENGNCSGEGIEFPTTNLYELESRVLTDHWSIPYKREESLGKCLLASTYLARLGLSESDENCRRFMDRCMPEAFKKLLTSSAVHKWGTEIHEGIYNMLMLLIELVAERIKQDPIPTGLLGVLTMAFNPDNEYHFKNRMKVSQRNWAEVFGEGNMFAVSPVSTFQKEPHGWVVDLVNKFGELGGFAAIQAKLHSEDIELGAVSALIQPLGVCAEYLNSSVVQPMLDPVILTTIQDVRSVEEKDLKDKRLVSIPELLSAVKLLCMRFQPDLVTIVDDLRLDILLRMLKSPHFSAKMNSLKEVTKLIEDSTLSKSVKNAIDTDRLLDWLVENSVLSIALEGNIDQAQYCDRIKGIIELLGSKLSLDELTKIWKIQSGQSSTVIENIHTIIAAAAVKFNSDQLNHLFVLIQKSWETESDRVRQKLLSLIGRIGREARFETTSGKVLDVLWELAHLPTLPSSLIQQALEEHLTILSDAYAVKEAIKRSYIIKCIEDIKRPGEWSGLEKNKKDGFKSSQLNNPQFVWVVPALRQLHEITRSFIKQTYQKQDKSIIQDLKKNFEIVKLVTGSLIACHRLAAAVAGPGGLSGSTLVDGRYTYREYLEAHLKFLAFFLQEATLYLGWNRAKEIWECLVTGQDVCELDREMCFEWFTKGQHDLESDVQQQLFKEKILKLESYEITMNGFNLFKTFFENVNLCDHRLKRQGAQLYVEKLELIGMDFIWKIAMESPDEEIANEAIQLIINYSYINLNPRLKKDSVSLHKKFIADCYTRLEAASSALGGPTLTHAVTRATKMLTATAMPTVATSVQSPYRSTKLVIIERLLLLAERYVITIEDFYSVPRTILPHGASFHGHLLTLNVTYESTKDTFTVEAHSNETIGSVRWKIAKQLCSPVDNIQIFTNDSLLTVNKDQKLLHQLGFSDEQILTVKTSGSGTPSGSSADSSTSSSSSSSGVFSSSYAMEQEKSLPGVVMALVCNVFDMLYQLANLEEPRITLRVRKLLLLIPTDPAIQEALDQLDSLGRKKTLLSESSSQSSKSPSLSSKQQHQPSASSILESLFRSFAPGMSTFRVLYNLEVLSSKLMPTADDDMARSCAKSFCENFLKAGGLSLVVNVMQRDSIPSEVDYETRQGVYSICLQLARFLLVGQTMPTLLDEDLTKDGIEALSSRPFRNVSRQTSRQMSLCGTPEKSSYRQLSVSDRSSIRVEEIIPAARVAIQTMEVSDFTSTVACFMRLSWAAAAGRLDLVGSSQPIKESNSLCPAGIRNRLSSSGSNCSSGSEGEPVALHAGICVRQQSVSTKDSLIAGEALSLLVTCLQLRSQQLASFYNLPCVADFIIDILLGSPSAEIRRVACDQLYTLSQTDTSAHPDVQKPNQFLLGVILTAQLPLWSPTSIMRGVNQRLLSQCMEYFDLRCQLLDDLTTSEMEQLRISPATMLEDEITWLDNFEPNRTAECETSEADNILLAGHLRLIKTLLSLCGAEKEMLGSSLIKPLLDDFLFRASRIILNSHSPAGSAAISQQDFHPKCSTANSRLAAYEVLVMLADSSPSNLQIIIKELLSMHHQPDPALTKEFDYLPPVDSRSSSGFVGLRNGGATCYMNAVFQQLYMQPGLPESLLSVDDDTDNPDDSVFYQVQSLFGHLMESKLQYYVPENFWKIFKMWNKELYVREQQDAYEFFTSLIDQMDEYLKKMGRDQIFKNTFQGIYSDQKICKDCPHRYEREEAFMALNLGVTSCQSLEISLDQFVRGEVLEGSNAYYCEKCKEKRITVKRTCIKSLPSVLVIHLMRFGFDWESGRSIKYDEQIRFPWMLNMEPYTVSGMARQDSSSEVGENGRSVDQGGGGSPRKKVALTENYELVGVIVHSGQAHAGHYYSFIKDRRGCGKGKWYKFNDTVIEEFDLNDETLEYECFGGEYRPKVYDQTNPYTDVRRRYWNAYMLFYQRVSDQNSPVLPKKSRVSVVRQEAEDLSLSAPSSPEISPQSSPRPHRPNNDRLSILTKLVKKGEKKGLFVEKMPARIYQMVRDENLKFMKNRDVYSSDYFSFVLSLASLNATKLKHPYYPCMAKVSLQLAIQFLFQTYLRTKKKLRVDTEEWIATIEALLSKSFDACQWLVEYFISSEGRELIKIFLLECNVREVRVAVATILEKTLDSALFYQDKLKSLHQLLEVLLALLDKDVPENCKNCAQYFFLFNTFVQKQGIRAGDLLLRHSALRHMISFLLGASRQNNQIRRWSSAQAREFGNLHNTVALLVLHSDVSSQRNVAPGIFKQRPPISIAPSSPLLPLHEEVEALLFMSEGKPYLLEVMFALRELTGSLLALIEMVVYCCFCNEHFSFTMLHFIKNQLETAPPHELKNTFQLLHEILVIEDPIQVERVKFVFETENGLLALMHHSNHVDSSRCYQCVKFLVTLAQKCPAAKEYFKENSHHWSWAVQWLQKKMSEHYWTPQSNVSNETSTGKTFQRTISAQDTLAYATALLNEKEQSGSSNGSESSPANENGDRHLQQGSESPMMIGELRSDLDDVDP
A further experiment addresses T3, USP25 (UniProt Q9UHP3).
T3 sequence (whole entry): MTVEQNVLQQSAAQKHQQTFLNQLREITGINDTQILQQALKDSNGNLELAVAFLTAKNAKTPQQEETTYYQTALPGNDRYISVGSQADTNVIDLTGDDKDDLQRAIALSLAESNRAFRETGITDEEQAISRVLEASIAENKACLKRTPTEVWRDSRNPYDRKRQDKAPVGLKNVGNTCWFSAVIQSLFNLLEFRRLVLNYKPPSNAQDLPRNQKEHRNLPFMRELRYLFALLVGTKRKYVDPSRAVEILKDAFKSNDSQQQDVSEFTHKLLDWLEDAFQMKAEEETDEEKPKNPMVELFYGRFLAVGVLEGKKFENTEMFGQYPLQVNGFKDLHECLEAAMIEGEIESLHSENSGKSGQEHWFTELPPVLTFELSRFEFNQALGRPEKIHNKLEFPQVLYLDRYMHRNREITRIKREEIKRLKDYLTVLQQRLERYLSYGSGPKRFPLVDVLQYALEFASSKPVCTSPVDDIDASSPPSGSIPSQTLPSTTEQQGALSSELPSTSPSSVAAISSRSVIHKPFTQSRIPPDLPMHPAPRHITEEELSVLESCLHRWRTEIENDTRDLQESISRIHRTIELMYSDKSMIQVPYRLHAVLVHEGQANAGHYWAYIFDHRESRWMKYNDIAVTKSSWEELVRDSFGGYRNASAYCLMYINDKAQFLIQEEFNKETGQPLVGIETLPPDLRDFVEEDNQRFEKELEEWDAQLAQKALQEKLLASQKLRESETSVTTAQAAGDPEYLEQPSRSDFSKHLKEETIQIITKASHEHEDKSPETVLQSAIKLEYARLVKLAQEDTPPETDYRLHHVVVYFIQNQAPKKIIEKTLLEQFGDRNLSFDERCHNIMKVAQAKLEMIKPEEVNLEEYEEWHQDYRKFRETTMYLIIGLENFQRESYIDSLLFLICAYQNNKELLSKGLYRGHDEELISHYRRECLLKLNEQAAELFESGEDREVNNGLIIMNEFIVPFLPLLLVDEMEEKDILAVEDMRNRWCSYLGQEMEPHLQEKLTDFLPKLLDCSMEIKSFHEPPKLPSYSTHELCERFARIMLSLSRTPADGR
The essentials: as §1

Another experiment concerns the target T4, USP28 (UniProt Q96RU2).
T4 sequence (whole entry): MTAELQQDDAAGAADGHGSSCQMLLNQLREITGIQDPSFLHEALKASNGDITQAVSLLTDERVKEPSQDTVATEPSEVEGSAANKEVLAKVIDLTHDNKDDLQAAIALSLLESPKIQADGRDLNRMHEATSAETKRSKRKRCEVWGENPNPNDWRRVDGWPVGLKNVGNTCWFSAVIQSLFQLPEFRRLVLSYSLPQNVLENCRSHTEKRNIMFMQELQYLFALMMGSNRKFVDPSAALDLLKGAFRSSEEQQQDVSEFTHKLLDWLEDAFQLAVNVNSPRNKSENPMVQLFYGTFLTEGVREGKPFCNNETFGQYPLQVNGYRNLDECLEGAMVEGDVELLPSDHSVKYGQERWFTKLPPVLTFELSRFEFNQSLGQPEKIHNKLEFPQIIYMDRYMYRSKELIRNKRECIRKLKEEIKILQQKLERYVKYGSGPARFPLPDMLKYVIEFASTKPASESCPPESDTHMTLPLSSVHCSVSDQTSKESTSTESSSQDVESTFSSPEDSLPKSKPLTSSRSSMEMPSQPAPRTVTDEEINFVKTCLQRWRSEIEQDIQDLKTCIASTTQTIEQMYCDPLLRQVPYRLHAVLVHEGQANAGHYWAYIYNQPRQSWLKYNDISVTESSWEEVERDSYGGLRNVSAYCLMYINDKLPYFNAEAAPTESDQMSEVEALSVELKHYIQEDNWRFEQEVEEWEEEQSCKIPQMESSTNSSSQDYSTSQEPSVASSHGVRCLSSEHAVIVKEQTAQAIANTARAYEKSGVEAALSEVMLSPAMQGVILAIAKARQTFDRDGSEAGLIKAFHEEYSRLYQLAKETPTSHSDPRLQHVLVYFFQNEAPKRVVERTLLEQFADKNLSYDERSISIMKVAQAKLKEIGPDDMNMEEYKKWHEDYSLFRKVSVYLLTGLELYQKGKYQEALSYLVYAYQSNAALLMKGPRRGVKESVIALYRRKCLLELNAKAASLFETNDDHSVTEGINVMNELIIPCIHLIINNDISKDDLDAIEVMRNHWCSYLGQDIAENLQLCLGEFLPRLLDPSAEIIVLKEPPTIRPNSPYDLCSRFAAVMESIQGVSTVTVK
The essentials: as §1

The structures appear in SMILES notation. Values without a mark were called inactive.

For `Cl.O=C(CCl)NCCN1CCc2ccccc21`, the “log2 ratio of Biotin-Ahx-Ub-VS probe labelling” value with USP19 was -0.976; in the experiment with USP22, -1.07 (active); in the experiment with USP24, -1.05 (active); with USP25, -0.576; with USP28, -1.11 (active).
